Potency data for 14 compounds are collected here from PubChem BioAssay (NCATS).

Assay [1] can be described thus: HPAF-II Cancer Cell Toxicity qHTS against the NCATS CANVASS Library (AID 1347346). Note: nearly all actives have a fitted effect of over 55% in size. In a few lines: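 Luminescence from CellTiter-Glo, added after 72 h compound exposure and a 15 min room-temperature incubation, served as the viability readout. HPAF-II cells (1000/well) received an 11-point concentration series.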
Background: Quantitative high-throughput screening tests each substance at several concentrations.

Assay [2] is described as follows: U-118MG Cancer Cell Toxicity qHTS against the NCATS CANVASS Library (AID 1347351). In a few lines:
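Following a 4 h pre-incubation of 1000 seeded cells, compounds were pinned in an 11-pnt dilution series and left for 72 h; viability then came from CellTiter-Glo.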

Assay [3] can be described thus: A2780 Cisplatin Sensitive Ovarian Cancer Cell Toxicity qHTS against the NCATS CANVASS Library (AID 1347353). Note: nearly all actives have a fitted effect of over 60% in size. The essentials: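 Luminescent ATP content (ATPLite, 10 min at room temperature) served as the read-out after cells had been exposed to compounds for 72 hours at 37 °C. Dosing followed an 11-point concentration series.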
Assay [4] is described as follows: SDT Cancer Cell Toxicity qHTS against the NCATS CANVASS Library (AID 1347365). Note: nearly all actives have a fitted effect of over 60% in size. In a few lines:
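qHTS, SDT dog glioma line, 500 cells/well; cpds 11 pts; 72 hr, 37C, 5% CO2; CellTiterGlo ATP luminescence.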

Assay [5] can be described thus: qHTS for ATAD5 Antagonist screened against the NCATS CANVASS Library (AID 1347370). Note: nearly all actives have a fitted effect of over 65% in size. In a few lines:
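HEK293T cells with stably integrated ATAD5-luciferase reporter, 2000/well, 5 h attachment; compounds plus 10 µM 5-fluorouridine, 16 h at 37 °C. Luciferase luminescence read, with CellTiter-Fluor viability read first.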

A short description of assay [6]: qHTS for Activators of p53 Stress Response Pathway screened against the NCATS CANVASS Library (AID 1347388). The essentials: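 Beta-lactamase reporter driven by p53 response elements in HCT-116 cells, read as the 460 nm/530 nm emission ratio after CCF4 loading, following 16 h of exposure to an 11-point series. Cell viability was measured in the same wells by CellTiter-Glo luminescence.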

The nature of assay [7]: Secretion counterscreen for inhibitors of the SERCaMP assay screened against the NCATS CANVASS Library (AID 1347390).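 Note: light from luciferase secreted into medium read as a measure of general secretion.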 In a few lines:
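SH-SY5Y-GLuc STOP cells; 4 h attach; cpds 0.001 - 77 uM (qHTS, 11 pts), 20 h 37C/5% CO2; coelenterazine in glow buffer; luminescence, 5 s exposure.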
On the technique in general: Counterscreens check selectivity or assay interference.

A short description of assay [8]: qHTS for activators of Nrf2/ARE signaling pathway screened against the NCATS CANVASS Library (AID 1347391). Note: nearly all actives have a fitted effect of over 60% in size. In a few lines: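 Plate ARE-bla HepG2 cells at 2000/well and let them settle 5 h. Pin-transfer compounds in DMSO, incubate 16 h at 37C. Load CCF4 for 2 h at room temperature and read blue/green fluorescence.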
A short description of assay [9]: Vero-766 cells viability qHTS against the NCATS CANVASS Library: Counterscreen for Zika virus inhibition assay (AID 1347394). Note: nearly all actives have a fitted effect of over 60% in size. In a few lines:
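Vero 766, no virus; 1000 cells/well; o/n attach; cpd 11-pt; 72 h, 37C, 5% CO2; CTG luminescence; cell-free media wells = 100% inhibition.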

A short description of assay [10]: qHTS for inhibitors of ER calcium dysfunction: SERCaMP assay screened against the NCATS CANVASS Library (AID 1347393). Note: nearly all actives have a fitted effect of over 40% in size. In a few lines: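 Thapsigargin-induced ER calcium depletion drives GLuc-SERCaMP secretion from SH-SY5Y cells; compounds given 16 h beforehand were scored by lowered coelenterazine luminescence after 4 h challenge.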

Molecules are shown by their SMILES. Inconclusive results are not listed. Calls of active or inactive are those of the source. Calls come from the whole dose curve; as a rule, active = well fitted curve in the direction sought with a large enough effect; inconclusive = small, poorly fitted or top-dose-only effect, or another doubt; inactive = no such curve, though single readings can be large; an effect the other way counts as inactive or inconclusive.
Potency is the fitted concentration of half-maximal effect.

For the compound `C=C[C@]12C=CCN3CC[C@@]4(c5ccccc5NC(=O)[C@@H]4C1)[C@@H]32`, the Potency entry in assay [1], in [2], in [3], in assay [4], in assay [5] and in [6] was “inactive” each time. In addition, the Potency result in assay [7] and in assay [9] was “inactive” in each case. Also, the Potency in assay [8] is 20900 nM (active).
Consider `CO[C@H]1C[C@H](O[C@H]2[C@@H](O)C[C@H](O[C@H]3CC[C@]4(C=O)[C@H]5CC[C@]6(C)C(C7=CC(=O)OC7)CC[C@]6(O)[C@@H]5CC[C@]4(O)C3)O[C@@H]2C)O[C@H](C)[C@H]1O[C@H]1C[C@@H](OC)[C@@H](O[C@@H]2O[C@H](CO)[C@@H](O)[C@H](O)[C@H]2O)[C@@H](C)O1` (stereo not given in full), for which the Potency in assay [1] was 376 nM (active); in [2], 188 nM (active); in [3], 83.3 nM (active); in assay [4], 148 nM (active); in assay [5] it was 660 nM (active); in assay [7], 767 nM (active). Further, the Potency entry in [8] and in assay [10] was “inactive” each time.
Consider `CCC(=O)N[C@@H](C[C@H](C)C(Cl)(Cl)Cl)C(=O)N1C(=O)C=C(OC)[C@@H]1C[C@H](C)C(Cl)Cl`, for which the Potency result in assay [3], in assay [4], in assay [5], in assay [7] and in assay [8] was “inactive” throughout. Further, the Potency in assay [10] was 27200 nM (active).
As for `C=C[C@H]1CN2CCc3c([nH]c4cccc(OC)c34)[C@@H]2C[C@@H]1/C(=C\OC)C(=O)OC`, the Potency result in assay [1], in [5], in assay [6] and in assay [9] was “inactive” throughout. For the same compound, the Potency in assay [3] is 20900 nM (active); in [4] it was 16600 nM (active); in assay [10] it was 17200 nM (active).
On to `CCCC[C@@H](C)/C=C1/CN2CCC[C@H]2[C@@](C)(O)[C@@H]1O`, for which the Potency result in assay [2], in [3], in assay [4], in assay [5], in assay [6] and in assay [7] was “inactive” throughout. Besides, the Potency entry in assay [9] is “inactive”.
`COC1C(O)C(C)OC(OC2C(Oc3cccc4c(O)c5c(=O)oc6ccc(C)c7c(=O)oc(c34)c5c67)OC(C)C(O)C2O)C1O` (stereo not given): the Potency result in [2], in assay [8] and in [10] was “inactive” in each case. Further, the Potency in assay [3] was 3320 nM (active); in [4], 11800 nM (active); in assay [6], 10500 nM (active); in assay [7], 30500 nM (active).
Regarding `C/C=C(\C)C(=O)O[C@@H]1[C@@H](O)[C@@H]2O[C@H]3[C@H](O[C@@H](CCCCC)CCCCCCC(=O)CCC(=O)OC[C@@H](O2)[C@H]1OC(=O)/C=C/c1ccccc1)O[C@H](C)[C@H](OC(C)=O)[C@@H]3O`, the Potency was 133 nM (active) in [1]; 332 nM (active) in assay [3]; 52.6 nM (active) in assay [4]; 76.7 nM (active) in [7]; 86 nM (active) in [10]. Moreover, the Potency result in assay [5], in [6] and in [9] was “inactive” in each case.
With `CCCCC1CC[C@H]2CCCC(CCC)N12` (stereo not given in full), the Potency result in [1], in assay [2], in assay [4], in assay [5], in [6] and in [7] was “inactive” each time. Moreover, the Potency result in [8], in assay [10] and in [9] was “inactive” throughout.
On to `C/C=C1/CN2CC[C@@]34c5ccccc5N(C)[C@@H]3[C@@H]2C[C@@H]1[C@H]4C(=O)OC`, for which the Potency entry in [1], in [2], in assay [3], in [6], in assay [7] and in assay [8] was “inactive” in each case. For the same compound, the Potency entry in assay [9] is “inactive”. Also, the Potency in assay [10] was 860 nM (active).
Regarding `C/C=C/[C@@H]1[C@H]2C[C@@H](C)CC[C@@H]2C(C)=C[C@H]1C(=O)c1c(O)c(-c2ccc(O)cc2)c[nH]c1=O`, the Potency in assay [1] is 13300 nM (active); in [10], 19300 nM (active); in assay [9], 18600 nM (active). For the same compound, the Potency result in assay [2] and in assay [7] was “inactive” throughout.
Turning to `CO[C@H]1[C@H](O[C@H]2CC[C@]3(C=O)[C@H]4CC[C@]5(C)[C@@H](C6=CC(=O)OC6)CC[C@]5(O)[C@@H]4CC[C@]3(O)C2)O[C@H](C)[C@H](O)[C@@H]1OC`, the Potency was 335 nM (active) in [1]; 94.3 nM (active) in assay [2]; 209 nM (active) in [3]; 148 nM (active) in assay [4]; 132 nM (active) in assay [5]; 767 nM (active) in assay [7]. Moreover, in assay [9], the Potency was 741 nM (active). Besides, the Potency entry in assay [6], in assay [8] and in [10] was “inactive” throughout.
As for `CO[C@H]([C@@H](C)[C@H]1O[C@]1(C)C[C@H](C)/C=C/C=C(\C)[C@H]1O[C@@H](CC(=O)O)CC[C@@H]1C)[C@@H](C)O`, the Potency in [1] is 26.6 nM (active); in assay [3], 5.3 nM (active); in assay [4], 14.8 nM (active); in assay [6] it was 14.8 nM (active); in [8] it was 6.6 nM (active). In addition, the Potency result in [5], in assay [7] and in [10] was “inactive” throughout.
As for `O[C@H]1C=C[C@@]23CCN(Cc4cc5c(cc42)OCO5)[C@@H]3C1`, the Potency result in assay [1], in assay [2], in assay [3], in [4], in assay [5] and in [6] was “inactive” in each case. In addition, the Potency entry in assay [7], in [8], in assay [10] and in assay [9] was “inactive” each time.
For the compound `C=CC(C)(C)[C@@]12C[C@H]3C(=O)N/C(=C/c4cnc[nH]4)C(=O)N3[C@@H]1Nc1ccccc12`, the Potency entry in [1], in [2], in assay [3], in assay [4], in assay [5] and in assay [6] was “inactive” in each case. In addition, the Potency result in assay [7] and in assay [9] was “inactive” in each case.
